Results on eleven compounds are retold here after PubChem BioAssay (NCI).

Assay [1] in a line: NCI Yeast Anticancer Drug Screen. Data for the rad50 strain (AID 155).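 Also: 0% = growth of vehicle-only cultures of the same strain.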 Conditions: S. cerevisiae rad50 strain growth inhibition, stronger effect = higher value. A digest of the protocol: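 Readout: growth inhibition relative to vehicle-treated cultures. Compound exposure was carried out in a genetically defined yeast strain deficient in DNA damage repair.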
The nature of assay [2]: NCI Yeast Anticancer Drug Screen. Data for the mec2-1 strain (AID 157). To be noted: S. cerevisiae mec2-1 strain, stronger effect = higher value. A digest of the protocol: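 Strain: mec2-1 (DNA repair/cell cycle alteration). Compound exposure, then growth measured; inhibition expressed relative to vehicle.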
A short description of assay [3]: NCI Yeast Anticancer Drug Screen. Data for the sgs1 mgt1 strain (AID 161).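 Also: 0% = growth of cultures given vehicle only.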 To be noted: S. cerevisiae sgs1 mgt1 strain, stronger effect = higher value. The method in brief:
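Inhibition of yeast growth, normalised to vehicle-treated controls, is reported for a strain bearing genetic alterations in DNA damage repair.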

A short description of assay [4]: NCI Yeast Anticancer Drug Screen. Data for the cln2 rad14 strain (AID 165).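 Also: 0% = growth equal to vehicle treated cultures.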 To be noted: S. cerevisiae cln2 rad14 strain, stronger effect = higher value. The method in brief: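 Compounds are applied to the cln2 rad14 yeast strain, and growth is then compared with that of vehicle-treated cultures to give inhibition.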
Assay [5] can be described thus: NCI Yeast Anticancer Drug Screen. Data for the bub3 strain (AID 167). To be noted: S. cerevisiae bub3 mutant strain, stronger effect = higher value. The method in brief: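 Readout: yeast growth inhibition, expressed relative to vehicle-only wells. The test organism is a mutant strain from a panel with lesions in DNA repair or checkpoint genes.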
The nature of assay [6]: NCI Yeast Anticancer Drug Screen. Data for the mlh1 rad18 strain (AID 175). Conditions: S. cerevisiae mlh1 rad18 strain growth inhibition, stronger effect = higher value. A digest of the protocol: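 Read-out is yeast growth inhibition, calculated against vehicle-only controls. The compound was applied to a strain engineered with DNA damage repair alterations.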
[7] abbreviates: at 5.0 µM (retest, dose inferred, filed as 0.5).
Where [8] appears, read: at 50.0 µM (retest, dose inferred, filed as 5.0).

Several values for one entry are separate records, joined by “and”; a condition that tells them apart may be missing. Equal values may be shown once. This is part of a sample that, as a whole, favours compounds with a hit. Of some 79,000 tested, about 15% had one in any assay. Unmarked numbers belong to inactive results. Activity calls are given as the source filed them. Rule as the data show it: active = growth inhibition above about 70%; inactive = the rest.

For `ClC1=NSSC1(Cl)Cl`, the growth inhibition in assay [1] (setting [7]) is 16%; in assay [1] (setting [8]), 96% (active); in assay [1] (at 50.0 µM), 90.4% (active); in assay [2] (setting [7]), 16%; in assay [2] (setting [8]), 99% (active); in assay [2] (at 50.0 µM), 92.5% (active). Also, the growth inhibition in assay [3] (setting [7]) was 18%; in assay [3] (setting [8]) it was 99% (active); in assay [3] (at 50.0 µM) it was 91.2% (active); in assay [4] (setting [7]), 20%; in assay [4] (setting [8]), 78% (active); in assay [4] (at 50.0 µM), 87.7% (active). The growth inhibition in assay [5] (setting [7]) is 21%; in assay [5] (setting [8]) it was 99% (active); in assay [5] (at 50.0 µM), 90.3% (active); in assay [6] (setting [7]) it was 17%; in assay [6] (setting [8]) it was 90% (active); in assay [6] (at 50.0 µM) it was 92.2% (active).
On to `O=S(=O)(O)O`, for which the growth inhibition in assay [6] (at 50.0 µM) is -10.7% and 13.2% and -10.6%.
In the case of `CC(=O)OC1C2(CC3N4C(=O)C5(CO)SSC4(CC31O)C(=O)N5C)OC(C)C(C)(C)C2=O` (configuration not stated), the growth inhibition in assay [1] (setting [7]) is 67%; in assay [1] (setting [8]), 99% (active); in assay [1] (at 50.0 µM), 90.2% (active); in assay [2] (setting [7]), 80% (active); in assay [2] (setting [8]), 100% (active); in assay [2] (at 50.0 µM), 93.2% (active). Besides, the growth inhibition in assay [3] (setting [7]) was 68%; in assay [3] (setting [8]), 97% (active); in assay [3] (at 50.0 µM), 92.8% (active); in assay [5] (setting [7]), 71% (active); in assay [5] (setting [8]), 99% (active); in assay [5] (at 50.0 µM), 91.5% (active). The growth inhibition in assay [6] (setting [7]) is 83% (active); in assay [6] (setting [8]) it was 99% (active); in assay [6] (at 50.0 µM) it was 91.2% (active).
For the compound `Oc1c(Cl)c(Cl)c(Cl)c(Cl)c1Cl` (tested in a mixture with another compound), the growth inhibition in assay [1] (setting [7]) is 56% and 41% and 27%; in assay [1] (setting [8]), 99% (active); in assay [1] (at 50.0 µM), 99.2% (active) and 99% (active) and 98.8% (active); in assay [2] (setting [7]), 28% and 24% and -7%; in assay [2] (setting [8]), 99% (active) and 100% (active); in assay [2] (at 50.0 µM) it was 99.4% (active) and 99.2% (active) and 99.7% (active). The growth inhibition is 42% and 28% and 16% in assay [4] (setting [7]); 99% (active) and 98% (active) in assay [4] (setting [8]); 97.2% (active) and 99.2% (active) and 98.5% (active) in assay [4] (at 50.0 µM); 30% and 29% and 1% in assay [5] (setting [7]); 99% (active) in assay [5] (setting [8]); 99.5% (active) and 99.3% (active) in assay [5] (at 50.0 µM). Besides, the growth inhibition in assay [6] (setting [7]) is 56% and 46% and 23%; in assay [6] (setting [8]) it was 99% (active); in assay [6] (at 50.0 µM) it was 99.2% (active) and 99% (active).
Consider `ClCCN(CCCl)c1ccc(C=NCCCCN=Cc2ccc(N(CCCl)CCCl)cc2)cc1`, for which the growth inhibition was 3% in assay [1] (setting [7]); 82% (active) in assay [1] (setting [8]); 88.8% (active) in assay [1] (at 50.0 µM); 8% in assay [3] (setting [7]); 62% in assay [3] (setting [8]); 82.8% (active) in assay [3] (at 50.0 µM). For the same compound, the growth inhibition in assay [4] (setting [7]) was -10%; in assay [4] (setting [8]) it was 82% (active); in assay [4] (at 50.0 µM), 88.6% (active); in assay [5] (setting [7]) it was -10%; in assay [5] (setting [8]), 3%; in assay [5] (at 50.0 µM), 7.15%. Besides, the growth inhibition in assay [6] (setting [7]) was 63%; in assay [6] (setting [8]), 95% (active); in assay [6] (at 50.0 µM), 85.8% (active).
With `O=C(N/N=C/c1ccc(F)cc1)c1ccc(N(CCCl)CCCl)cc1`, the growth inhibition in assay [1] (setting [7]) is -7%; in assay [1] (setting [8]), -5%; in assay [1] (at 50.0 µM), 38.9%; in assay [2] (setting [7]), -12%; in assay [2] (setting [8]), -11%; in assay [2] (at 50.0 µM), 18.2%. Besides, the growth inhibition in assay [4] (setting [7]) was -26%; in assay [4] (setting [8]), -34%; in assay [4] (at 50.0 µM), 25.2%; in assay [5] (setting [7]), -3%; in assay [5] (setting [8]) it was 3%; in assay [5] (at 50.0 µM) it was 27.8%. The growth inhibition was -3% in assay [6] (setting [7]), -8% in assay [6] (setting [8]) and 59.3% in assay [6] (at 50.0 µM).
For the compound `CCCCCC(O)C1C(=O)OC(C)C(O)/C=C/C=C/C=C/C=C/C=C(\C)C(O)C(O)C(O)CC(O)CC(O)CC(O)CC(O)CC1O` (configuration not stated), the growth inhibition in assay [1] (at 50.0 µM) is -5.85% and -8.05% and -2.3%; in assay [2] (at 50.0 µM), -36.5% and -20% and -0.45%; in assay [3] (at 50.0 µM), -2.25% and -8.45% and -33%; in assay [4] (at 50.0 µM) it was -14.2% and -5% and -4.05%; in assay [5] (at 50.0 µM), -2.15% and 4.5% and 11%; in assay [6] (at 50.0 µM), 17.9% and -47.9% and 0.55%.
On to `CCOC(=O)c1ccccc1N`, for which the growth inhibition was 6% in assay [1] (setting [7]); 4% in assay [1] (setting [8]); -2.65% in assay [1] (at 50.0 µM); 2% in assay [2] (setting [7]); 1% in assay [2] (setting [8]); 1.2% in assay [2] (at 50.0 µM). In addition, the growth inhibition in assay [3] (setting [7]) is -10%; in assay [3] (setting [8]), 1%; in assay [3] (at 50.0 µM), -5.7%; in assay [5] (setting [7]), 0%; in assay [5] (setting [8]) it was 6%; in assay [5] (at 50.0 µM) it was 7.7%. Moreover, the growth inhibition in assay [6] (setting [7]) is -1%; in assay [6] (setting [8]), 4%; in assay [6] (at 50.0 µM), -17.9%.
For the compound `c1ccncc1`, the growth inhibition was 17% in assay [1] (setting [7]); 20% in assay [1] (setting [8]); -2% in assay [2] (setting [7]); 7% in assay [2] (setting [8]); -4% in assay [3] (setting [7]); 19% in assay [3] (setting [8]). In addition, the growth inhibition in assay [4] (setting [7]) is 0%; in assay [4] (setting [8]), -1%; in assay [5] (setting [7]), -3%; in assay [5] (setting [8]), 6%; in assay [6] (setting [7]) it was 8%; in assay [6] (setting [8]), 32%.
Turning to `CC(C)CCC[C@@H](C)[C@H]1CC[C@H]2[C@@H]3CC[C@H]4C[C@H](NCCCl)CC[C@]4(C)[C@H]3CC[C@]12C`, the growth inhibition in assay [1] (setting [7]) is 28%; in assay [1] (setting [8]), 36%; in assay [1] (at 50.0 µM) it was 52%; in assay [2] (setting [7]), 15%; in assay [2] (setting [8]), 26%; in assay [2] (at 50.0 µM), 43.6%. In addition, the growth inhibition in assay [3] (setting [7]) was 40%; in assay [3] (setting [8]), 68%; in assay [3] (at 50.0 µM), 49.1%; in assay [5] (setting [7]), 45%; in assay [5] (setting [8]), 49%; in assay [5] (at 50.0 µM), 42.2%. Moreover, the growth inhibition is 22% in assay [6] (setting [7]), 27% in assay [6] (setting [8]) and 55% in assay [6] (at 50.0 µM).
Turning to `CCOP(=O)(OCC)/C(C#N)=C/c1cccc(Br)c1`, the growth inhibition is 19% in assay [1] (setting [7]); 88% (active) in assay [1] (setting [8]); 88.2% (active) in assay [1] (at 50.0 µM); 3% in assay [3] (setting [7]); 94% (active) in assay [3] (setting [8]); 85.3% (active) in assay [3] (at 50.0 µM). Besides, the growth inhibition is 24% in assay [4] (setting [7]); 91% (active) in assay [4] (setting [8]); 72.2% (active) in assay [4] (at 50.0 µM); 5% in assay [5] (setting [7]); 92% (active) in assay [5] (setting [8]); 75.2% (active) in assay [5] (at 50.0 µM). Besides, the growth inhibition in assay [6] (setting [7]) is -3%; in assay [6] (setting [8]), 94% (active); in assay [6] (at 50.0 µM), 85.8% (active).
